# Compound activity deposited in PubChem BioAssay by several laboratories.
# NLRP3 yeast inh = inhibitors of NALP3 inflammasome in yeast. Yeast reconstituted NLRP3/ASC/caspase-1, beta-gal luminescence, 24 h. inhibition, % at 10 µM. 330,000 tested, 0.39% active. AID 2825;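 active = inhibition of 50% or more; inactive = inhibition below 50%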;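 note: plate controls were induced DMSO wells for no effect and uninduced yeast grown without galactose for full effect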
# NALP1 inh = blocks the NALP1 inflammasome reconstituted in yeast; S. cerevisiae NALP1/ASC/caspase-1 growth, X-gal OD620, 72 h; inhibition, % at 10 µM; 280,000 tested, 0.61% active; in the data active = inhibition mostly above about 24%, no sharp cut-off; inactive = mostly below about 32%
# CHT block = human CHT choline transport inhibition | 310,000 tested, 0.86% active | B-score at 10 µM | CHT-expressing cells, membrane potential dye, choline response; active compounds read low | Q9GZV3 | AID 488975;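 active = B-score over 3 SD under the library average, and starting fluorescence ratio not unusually high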;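 note: choline stimulus applied at its EC90 after an EC20 pre-addition; B-score computed on integrated fluorescence ratio after choline addition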
# Target sequence (Q9GZV3 whole entry, looked up): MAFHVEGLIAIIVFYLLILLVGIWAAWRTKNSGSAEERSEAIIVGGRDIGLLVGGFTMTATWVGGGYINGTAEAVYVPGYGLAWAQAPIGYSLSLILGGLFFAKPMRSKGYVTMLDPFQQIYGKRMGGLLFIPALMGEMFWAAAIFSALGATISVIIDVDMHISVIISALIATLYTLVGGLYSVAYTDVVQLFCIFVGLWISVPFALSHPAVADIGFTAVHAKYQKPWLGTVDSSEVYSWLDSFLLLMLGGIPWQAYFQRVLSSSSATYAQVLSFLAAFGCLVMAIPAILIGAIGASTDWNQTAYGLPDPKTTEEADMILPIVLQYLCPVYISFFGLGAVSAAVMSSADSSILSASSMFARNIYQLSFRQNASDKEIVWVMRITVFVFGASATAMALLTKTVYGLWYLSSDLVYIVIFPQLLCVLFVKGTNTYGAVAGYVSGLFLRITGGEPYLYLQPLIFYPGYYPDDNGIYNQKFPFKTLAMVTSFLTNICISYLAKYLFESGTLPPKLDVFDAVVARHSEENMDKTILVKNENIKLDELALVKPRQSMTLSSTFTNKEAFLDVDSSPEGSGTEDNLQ
# Mot1-301 SUMO = inhibitors of SUMOylation pathway: yeast Mot1-301 growth rescue | S. cerevisiae Mot1-301 growth rescue, ATP luminescence, 38.5C; percent above DMSO median, 100 means doubled | growth rescue, % at 18.8 µM | 320,000 tested, 1% active | AID 2716;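 active = every valid replicate shows activation above 250% relative to neutral control wells; inactive = the rest, any valid replicate at or below 250%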;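 note: OY570 slx delta 5 strain wells were the positive control but not used for scaling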
# Bfl-1 A1 inh = inhibitors of the anti-apoptotic protein A1, read as caspase activation. 330,000 tested, 0.066% active. AID 2462. caspase activation, % (concentration not given with the values). MEF A1-2A-BIM cells, Caspase-Glo 3/7 luminescence, 3 h; percent of clofoctol response, vehicle zero;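 active = over half of replicate activation scores above 10%, or exactly half above 10 with the replicate mean above 10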
# CHT PAM = human CHT allosteric activation | CHT-expressing cells, membrane potential dye, choline EC20; active compounds read high; LV-AA mutant CHT in HEK293 cells | B-score at 10 µM | 310,000 tested, 0.49% active | AID 488977;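 active = initial fluorescence not abnormally high and integrated response B-score, plate-corrected, over 3 SD above library mean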
# CHT activ conf = confirmation of human choline transporter (CHT) activators | CHT-expressing cells, membrane potential dye fluorescence (FDSS); % of choline EC20–EC90 response window; HEK293 expressing CHT LV-AA mutant; choline added at its EC20 | activation, % at 10 µM | shares compounds with CHT PAM | 2,500 tested, 91% active;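 active = primary screen active, with duplicate mean activation above negative control mean plus 3 SD, cut at about 11% in these data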
# HEK293 MP dye = counter-screen for CHT activators: effect in parental HEK293 cells; AID 623908; ratio readout change at 10 µM, hits read low; shares compounds with CHT PAM; membrane potential dye fluorescence (FDSS); measured after EC20 choline addition; 2,500 tested, 62% active;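 active = duplicate-averaged ratio beyond 3 SD from buffer wells, up or down, though filed actives are nearly all decreases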
# Active calls of the source: *; i = inactive; . = no result given; ! = not confirmed by another sample. Shown are actives, neighbours in structure and some others; about 3% of the full set was active somewhere.
SMILES,NLRP3 yeast inh,NALP1 inh,CHT block,Mot1-301 SUMO,Bfl-1 A1 inh,CHT PAM,CHT activ conf,HEK293 MP dye
CC(NCc1cc(Br)ccc1OCC(N)=O)C12CC3CC(CC(C3)C1)C2 (configuration not stated),8,25,i,-9,0,11*,23*,i
C=CCN(c1ccccc1)S(=O)(=O)c1cccc(C(=O)Nc2ncccc2C)c1,7,.,i,1,0,i,.,.
Cc1ccc(OCc2ccc(C(=O)NNC(=S)NCC3CCCO3)o2)c([N+](=O)[O-])c1 (configuration not stated),19,6,i,4,0,i,.,.
Clc1ccc(-c2cn3c(n2)SCC3)cc1,47,14,i,87,0,i,.,.
CCCc1n(CC)c2ccccc2[n+]1CC(O)COC1CCCCC1 (configuration not stated),22,-4,i,181,2,7*,40*,i
c1cc2c3c(cccc3c1)C(N1CCOCC1)=N2,10,11,i,11,0,8.5*,56*,-68*
N=C(N)SCCc1cccc(CCSC(=N)N)c1,26,.,i,-1,0,9*,43*,-46*
Cc1cc(C)nc(/N=C(\N)Nc2cccc([N+](=O)[O-])c2)n1,12,0,i,-8,-1,i,28*,-46*
NC(=O)CN1CCN(CCN2C(=O)c3cccc4cccc(c34)C2=O)CC1,-11,15,i,2,0,i,43*,-33*
CCC(C)NC(=O)CCC(=O)Nc1ccc2nc(N3CCOCC3)cc(C)c2c1 (configuration not stated),11,13,i,13,1,7.9*,59*,-59*
NNC(=O)c1cccnc1Oc1ccccc1,6,25,i,-23,-1,i,.,.
COc1ccc(-c2cc(C(=O)Nc3cc(C)nn3-c3ccccc3)no2)cc1OC,-20,-1,i,153,1,i,.,.
O=C(CN(C(=O)CNC(=O)c1ccco1)c1ccc2c(c1)OCO2)NC1CCCCC1,-15,15,i,-4,0,i,.,.
COC(=O)c1ccc(CSc2nc3ccccc3c(=O)n2-c2ccccc2)o1,25,5,i,6,0,8.6*,19*,i
C=CC[n+]1ccc2ccccc2c1C,11,-2,i,224,-1,7.7*,65*,-61*
O=C(CN1C(=O)CCC1=O)Nc1nc(-c2nc3ccccc3s2)cs1,17,-62,i,9,0,i,18*,i
COc1ccc(Nc2nccc(N(C)C)c2C#N)cc1,7,-5,i,-2,-1,i,50*,-42*
COC(=O)COc1ccc(-c2ccccc2)cc1C=O,16,20,i,-14,-1,20*,6,i
CC(C)(C)OC(=O)N1CCC2(CC1)Oc1ccc(Cl)cc1C(=O)C21CC(c2ccc(Cl)cc2)=NO1 (configuration not stated),.,.,i,-22,0,i,.,.
O=C1CCCN1c1ccc(S(=O)(=O)Nc2ccc3c(c2)OCCO3)cc1,-9,0,i,202,0,i,.,.
COc1ccc(C(CNC(=O)c2cccc(S(=O)(=O)NCc3ccccc3)c2)N2CCOCC2)cc1 (configuration not stated),18,.,i,-10,1,i,.,.
Cc1ccc2c(c1)sc1nc(=O)ccn12,5,2,i,-1,0,i,40*,-38*
CCCCCC(=O)Nc1ccccc1N1CCOCC1,16,30,i,2,2,i,.,.
N#Cc1cc2c(=O)n3ccccc3nc2n(Cc2cccnc2)c1=O,3,.,i,54,1,6.9*,48*,-44*
COc1ccc(-n2c(-c3ccc(Br)cc3)c[n+]3c2SC(C)C3)cc1 (configuration not stated),4,24,i,40,0,i,36*,-52*
SMILES,NLRP3 yeast inh,NALP1 inh,CHT block,Mot1-301 SUMO,Bfl-1 A1 inh,CHT PAM,CHT activ conf,HEK293 MP dye
O=C(/C=C\Nc1ccccc1Br)c1ccc2c(c1)OCO2,30,7,i,3,-7,i,.,.
O=C(CSc1nncs1)Nc1nccs1,13,.,i,3,-1,i,.,.
O=C(c1ccc(Br)cc1)N1CCC(C(=O)N2CCN(Cc3ccccc3)CC2)CC1,13,12,i,-1,1,i,.,.
Cc1cc(OCC(=O)NC2CC(C)(C)NC(C)(C)C2)c2c(C)cc(=O)oc2c1,7,-2,i,-8,2,i,66*,-45*
Cc1cc(C)cc(Nc2nc3c(S(=O)(=O)c4ccccc4)nnn3c3ccccc23)c1,.,13,i,-1,-1,i,.,.
NS(=O)(=O)c1cccc(NC(=O)c2cc3ccccc3o2)c1,10,4,i,-10,-3,i,.,.
CCCCN1C(=O)CCC(C(=O)O)C1c1ccc([N+](=O)[O-])cc1 (configuration not stated),23,9,i,-9,0,i,.,.
COc1cc(OC)c(-c2nc3cnccc3n2C)cc1OC,13,10,i,2,1,6.6*,55*,-53*
CCOC(=O)C1=C(N)OC2=C(C(=O)CC(C)(C)C2)C1c1ccc(CC)s1 (configuration not stated),4,4,i,83,1,7.6*,21*,i
CCCCCCCCCC[N+](C)(C)CC/C=C1/c2ccccc2Sc2ccc(Cl)cc21,2,23,i,72,3,8.2*,-1,-47*
CCn1cc(C(=O)OCC(=O)NCc2ccc3c(c2)OCO3)c(=O)c2ccc(C)nc21,-13,2,i,6,0,10*,60*,-56*
O=C(NNC(=S)Nc1ccccc1)Nc1ccccc1,9,-1,i,238,1,i,.,.
CCOC(=O)c1c(N=CN(C)C)c2cc([N+](=O)[O-])cnc2n1C,12,-11,i,-17,1,i,38*,-46*
COc1cc2nc(N3CCN(C(=O)c4ccco4)CC3)nc(N)c2cc1OC,23,8,i,-4,-1,6.5*!,37*,-26*
c1ccc2c(c1)CCN(c1nc3ccccc3n3cnnc13)C2,17,-11,i,172,1,i,.,.
CCCNCC(O)Cn1c2ccccc2n2c(=O)cc(C)c(C#N)c12 (configuration not stated),7,12,i,5,2,i,46*,-41*
